Data reported in PubChem BioAssay (Tox21).
Values joined by “and” are separate entries in the source; they are usually repeats but may differ in a detail not shown here. Identical values can stand only once. Results filed as inconclusive are left out. A call without a number means that no potency is given here. A structure can be active in one record and inactive in another. Active and inactive are the calls of the source. Unless noted, the call rests on the fitted dose curve.

System: not listed separately
Test: qHTS assay to identify small molecule antagonists of the thyroid receptor (TR) signaling pathway - cell viability counter screen (AID 743064; active means well fitted curve in the direction sought with a large enough effect in the repeat runs; an effect the other way counts as inactive or inconclusive; further: nearly all actives have a fitted effect of over 50% in size; further: potency means the concentration at half of the fitted maximal effect)
Settings: GH3.TRE-Luc viability, CellTiter-Fluor, 24 h; series mostly up to 70.3 µM
Method in brief: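 GH3.TRE-Luc rat pituitary cells dosed after 4 hr plating, co-stimulated with T3 at 1 nM final, incubated 23.5 h at 37 C. Viability measured in the same wells by CellTiter-Fluor fluorescence after 30 min further at 37 C.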

SMILES | Potency
CCCCCCCCCCCCCC[P+](CCCC)(CCCC)CCCC | 2.16 µM (active) and 2.17 µM (active)
Nc1cc(S(=O)(=O)O)cc2cc(S(=O)(=O)O)cc(O)c12 | inactive
Cc1c(O)cccc1C(=O)N[C@@H](CSc1ccccc1)[C@H](O)CN1C[C@H]2CCCC[C@H]2C[C@H]1C(=O)NC(C)(C)C | 5.31 µM (active) and 2.11 µM (active)
CC(=O)O[C@]1(C(C)=O)CC[C@H]2[C@@H]3C[C@H](C)C4=CC(=O)CC[C@]4(C)[C@H]3CC[C@@]21C | inactive
CCN(CC)C(=S)SSC(=S)N(CC)CC | 34.2 µM (active)
CC(C)CCOCc1ccccc1 | inactive
CC(=O)Nc1ccc(C(=O)CCl)cc1 | inactive and 8.63 µM (active)
CCCN[C@H]1CCc2nc(N)sc2C1 | inactive
O | inactive
Nc1ccc(O)cc1 | 8.41 µM (active) and 17.2 µM (active) and 14.2 µM (active)
CC(C)(C)c1ccccc1 | inactive
CC(C)(C)NC(=O)[C@@H]1CN(Cc2cccnc2)CCN1C[C@@H](O)C[C@@H](Cc1ccccc1)C(=O)N[C@H]1c2ccccc2C[C@H]1O | inactive
OCCN1CCNCC1 | inactive

System: not listed separately
Test: qHTS assay to identify small molecule antagonists of the thyroid receptor (TR) signaling pathway (AID 743065; active means well fitted curve in the direction sought with a large enough effect in the repeat runs; an effect the other way counts as inactive or inconclusive; further: nearly all actives have a fitted effect of over 55% in size; further: potency means the concentration at half of the fitted maximal effect)
Settings: GH3.TRE-Luc, T3-stimulated luciferase inhibition, 23.5 h; series mostly up to 70.3 µM
Method in brief: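 GH3.TRE-Luc rat pituitary cells carrying two TR response elements driving luciferase were plated for 4 h, given compound plus 1 nM T3 (final), and incubated 23.5 h at 37 C. ONE-Glo luminescence measured reporter inhibition; CellTiter-Fluor fluorescence tracked cytotoxicity.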

SMILES | Potency
O=C1OC2(c3ccc(O)cc3Oc3cc(O)ccc32)c2ccccc21 | inactive
O=C(O)c1cc(Cl)cc(Cl)c1 | inactive
Oc1c(Cl)cc(Cl)cc1Sc1cc(Cl)cc(Cl)c1O | 8.63 µM (active) [middle of 4 runs]
Nc1ccc2cc3ccccc3cc2c1 | inactive
C/C=C/c1ccc(OCC)c(O)c1 | inactive
O=Cc1ccc(Cl)cc1 | inactive
COC(c1ccccc1)(c1ccccc1)[C@H](Oc1nc(C)cc(C)n1)C(=O)O | inactive
CCC[C@H](N[C@@H](C)C(=O)N1[C@H](C(=O)O)C[C@@H]2CCCC[C@@H]21)C(=O)OCC | inactive
CC(C)(C)NCC(O)c1cc(O)cc(O)c1 (stereo unspecified) | inactive
CC1COc2c(N3CCN(C)CC3)c(F)cc3c(=O)c(C(=O)O)cn1c23 (stereo unspecified) | inactive
C1COC(NC(C2CC2)C2CC2)=N1 | 29.8 µM (active)
CC[C@@H](N)CO | inactive
CCCOC(=O)c1cc(O)c(O)c(O)c1 | inactive
CC(=O)CC(=O)Nc1ccc2[nH]c(=O)[nH]c2c1 | inactive
C[N+]1([O-])CCOCC1 | inactive
NC(=Nc1ccccc1)Nc1ccccc1 | inactive

System: thyroid hormone receptor (rat, GH3 cells)
Test: qHTS assay to identify small molecule agonists of the thyroid receptor (TR) signaling pathway (AID 743066)
Settings: GH3.TRE-Luc cells, TR agonist luciferase, 24 h; series mostly up to 83.9 µM

SMILES | Potency
NC12CC3CC(CC(C3)C1)C2 | inactive
O=C1OC2(c3ccc(O)cc3Oc3cc(O)ccc32)c2ccccc21 | inactive
O=C(O)c1cc(Cl)cc(Cl)c1 | inactive
Oc1c(Cl)cc(Cl)cc1Sc1cc(Cl)cc(Cl)c1O | inactive
Nc1ccc2cc3ccccc3cc2c1 | inactive
Cc1c(O)cccc1C(=O)N[C@@H](CSc1ccccc1)[C@H](O)CN1C[C@H]2CCCC[C@H]2C[C@H]1C(=O)NC(C)(C)C | inactive
CCCCC(CC)COC(=O)CC(C(=O)OCC(CC)CCCC)S(=O)(=O)O (stereo unspecified) | inactive
C/C=C/c1ccc(OCC)c(O)c1 | inactive
O=Cc1ccc(Cl)cc1 | inactive
CCCN[C@H]1CCc2nc(N)sc2C1 | inactive
COC(c1ccccc1)(c1ccccc1)[C@H](Oc1nc(C)cc(C)n1)C(=O)O | inactive
CCC[C@H](N[C@@H](C)C(=O)N1[C@H](C(=O)O)C[C@@H]2CCCC[C@@H]21)C(=O)OCC | inactive
CCc1cc(C(C)(C)C)c(O)c(C(C)(C)C)c1 | inactive
CC(C)(C)NCC(O)c1cc(O)cc(O)c1 (stereo unspecified) | inactive
CC1COc2c(N3CCN(C)CC3)c(F)cc3c(=O)c(C(=O)O)cn1c23 (stereo unspecified) | inactive
NC(N)=NC(=O)Cc1c(Cl)cccc1Cl | inactive
C1COC(NC(C2CC2)C2CC2)=N1 | inactive
CCN(CC)c1ccc2c(C)cc(=O)oc2c1 | inactive
CC[C@@H](N)CO | inactive
CCCOC(=O)c1cc(O)c(O)c(O)c1 | inactive
CC(=O)CC(=O)Nc1ccc2[nH]c(=O)[nH]c2c1 | inactive
CC(C)(C)NC(=O)[C@@H]1CN(Cc2cccnc2)CCN1C[C@@H](O)C[C@@H](Cc1ccccc1)C(=O)N[C@H]1c2ccccc2C[C@H]1O | inactive
C[N+]1([O-])CCOCC1 | inactive
NC(=Nc1ccccc1)Nc1ccccc1 | inactive

Target: Estrogen receptor (Homo sapiens) (UniProt P03372)
Sequence (P03372 whole entry, looked up): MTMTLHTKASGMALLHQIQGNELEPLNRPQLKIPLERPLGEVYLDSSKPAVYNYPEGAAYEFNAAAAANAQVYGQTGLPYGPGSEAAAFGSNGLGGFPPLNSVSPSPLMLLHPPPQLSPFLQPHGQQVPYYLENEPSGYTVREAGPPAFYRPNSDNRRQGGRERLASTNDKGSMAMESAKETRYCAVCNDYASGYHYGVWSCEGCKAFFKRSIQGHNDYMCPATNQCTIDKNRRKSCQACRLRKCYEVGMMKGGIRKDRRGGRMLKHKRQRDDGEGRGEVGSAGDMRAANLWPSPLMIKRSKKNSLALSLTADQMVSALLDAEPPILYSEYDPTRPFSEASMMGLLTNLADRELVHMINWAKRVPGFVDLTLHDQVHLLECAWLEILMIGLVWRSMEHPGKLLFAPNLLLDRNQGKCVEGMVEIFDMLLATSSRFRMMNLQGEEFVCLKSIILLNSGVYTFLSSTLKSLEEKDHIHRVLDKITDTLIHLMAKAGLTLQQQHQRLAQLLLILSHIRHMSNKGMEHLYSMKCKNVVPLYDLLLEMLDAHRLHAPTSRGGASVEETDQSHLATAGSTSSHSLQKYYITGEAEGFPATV
Test: qHTS assay to identify small molecule antagonists of the estrogen receptor alpha (ER-alpha) signaling pathway (AID 743069; active means well fitted curve in the direction sought with a large enough effect in the signal ratio in the repeat runs, not every such curve was filed as active; the % refers to the signal ratio; further: potency means the concentration at half of the fitted maximal effect)
Settings: HEK293 ER-alpha-UAS-bla, beta-lactamase ratio, antagonist mode; series mostly up to 69.4 µM
Method in brief: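 HEK293 cells stably carrying an ER-alpha-UAS-bla beta-lactamase reporter were pre-cultured overnight in 2% charcoal-stripped FBS medium. Test compounds in DMSO were added together with 17beta-estradiol for 18 hr at 37C. Read-out was fluorescence after 2 hr with LiveBLAzer B/G FRET substrate at room temperature.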

SMILES | Potency
CCCCCCCCCCCCCC[P+](CCCC)(CCCC)CCCC | 21.9 µM [cytotoxic] (active)
CCCCC(CC)COC(=O)CC(C(=O)OCC(CC)CCCC)S(=O)(=O)O (stereo unspecified) | 21.3 µM [inhibitor] (active) and 54.9 µM [inhibitor] (active)
CC(C)CCOCc1ccccc1 | inactive
OCCN1CCNCC1 | inactive

System: not listed separately
Test: qHTS assay to identify small molecule antagonists of the estrogen receptor alpha (ER-alpha) signaling pathway - cell viability counter screen (AID 743074); further: nearly all actives have a fitted effect of over 45% in size; further: potency means the concentration at half of the fitted maximal effect
Settings: ERalpha-bla HEK293 viability, CellTiter-Glo luminescence, 18 h; series mostly up to 69.4 µM

SMILES | Potency
NC12CC3CC(CC(C3)C1)C2 | inactive
CCCCCCCCCCCCCC[P+](CCCC)(CCCC)CCCC | 3.45 µM (active) and 8.71 µM (active)
O=C1OC2(c3ccc(O)cc3Oc3cc(O)ccc32)c2ccccc21 | inactive
Nc1cc(S(=O)(=O)O)cc2cc(S(=O)(=O)O)cc(O)c12 | inactive
O=C(O)c1cc(Cl)cc(Cl)c1 | inactive
Oc1c(Cl)cc(Cl)cc1Sc1cc(Cl)cc(Cl)c1O | 21.9 µM (active) and 44.4 µM (active) and 27.5 µM (active)
Cc1c(O)cccc1C(=O)N[C@@H](CSc1ccccc1)[C@H](O)CN1C[C@H]2CCCC[C@H]2C[C@H]1C(=O)NC(C)(C)C | 53.5 µM (active)
CCCCC(CC)COC(=O)CC(C(=O)OCC(CC)CCCC)S(=O)(=O)O (stereo unspecified) | 47.1 µM (active) and inactive
CC(=O)O[C@]1(C(C)=O)CC[C@H]2[C@@H]3C[C@H](C)C4=CC(=O)CC[C@]4(C)[C@H]3CC[C@@]21C | inactive
C/C=C/c1ccc(OCC)c(O)c1 | inactive
CCN(CC)C(=S)SSC(=S)N(CC)CC | inactive and 39.8 µM (active)
CC(C)CCOCc1ccccc1 | inactive
CC(=O)Nc1ccc(C(=O)CCl)cc1 | inactive
O=Cc1ccc(Cl)cc1 | inactive
CCCN[C@H]1CCc2nc(N)sc2C1 | inactive
O | inactive
COC(c1ccccc1)(c1ccccc1)[C@H](Oc1nc(C)cc(C)n1)C(=O)O | inactive

SMILES | Potency
CCC[C@H](N[C@@H](C)C(=O)N1[C@H](C(=O)O)C[C@@H]2CCCC[C@@H]21)C(=O)OCC | inactive
CCc1cc(C(C)(C)C)c(O)c(C(C)(C)C)c1 | inactive
CC(C)(C)NCC(O)c1cc(O)cc(O)c1 (stereo unspecified) | inactive
c1ccc2c(c1)-c1cccc3c1c-2cc1ccccc13 | inactive
CC1COc2c(N3CCN(C)CC3)c(F)cc3c(=O)c(C(=O)O)cn1c23 (stereo unspecified) | inactive
NC(N)=NC(=O)Cc1c(Cl)cccc1Cl | inactive
Nc1ccc(O)cc1 | inactive
CC(C)(C)c1ccccc1 | inactive
C1COC(NC(C2CC2)C2CC2)=N1 | inactive
CCN(CC)c1ccc2c(C)cc(=O)oc2c1 | 49.4 µM (active) and inactive
CC[C@@H](N)CO | inactive
CC(COc1ccccc1)N(CCCl)Cc1ccccc1 (stereo unspecified) | inactive
CCCOC(=O)c1cc(O)c(O)c(O)c1 | inactive
CC(=O)CC(=O)Nc1ccc2[nH]c(=O)[nH]c2c1 | inactive
CC(C)(C)NC(=O)[C@@H]1CN(Cc2cccnc2)CCN1C[C@@H](O)C[C@@H](Cc1ccccc1)C(=O)N[C@H]1c2ccccc2C[C@H]1O | inactive
C[N+]1([O-])CCOCC1 | inactive
NC(=Nc1ccccc1)Nc1ccccc1 | inactive
